Source: PubChem BioAssay (several laboratories)
Hits are enriched below; roughly 4.2% of the tested compounds scored in any of these assays.
ssDAF12 agonist = S. stercoralis DAF-12 activation, primary screen; HEK293 ssDAF-12/GRIP1 lit1-tk-luc reporter, luminescence; % of 3 µM dafachronic acid response; activation, % at 6.8 µM; actives 1% (n = 370,000); AID 652126;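 active = activation above the mean over all tested compounds plus 3 SD, cut at about 0.9% in these data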
hgDAF-12 ag = activates the H. glycines DAF-12 receptor ligand-binding domain. HEK293 GAL4-hgDAF12 UAS-luciferase reporter, agonist luminescence; normalized to butyrate control. activation, % at 6.8 µM. actives 1.8% (n = 370,000). AID 687014;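 active = activation above a cutoff set at the mean of all screened compounds plus 3 SD, cut at about 10% in these data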
hcDAF12 agonist = activators of H. contortus DAF-12 nuclear receptor; HEK293 hcDAF-12 lit1-tk-luc reporter, luminescence; 0% DMSO, 100% Δ7-dafachronic acid; AID 652067; activation, % at 6.8 µM; actives 1.4% (n = 370,000);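 active = activation above the mean of all tested compounds plus 3 SD, cut at about 5.5% in these data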
DAX1 StAR inh = inhibitors of DAX1 repression of SF-1 activated StAR promoter | HEK293T StAR-luciferase reporter, SF-1/DAX-1 repression relief | inhibition, % at 6.8 µM | actives 1.1% (n = 370,000);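 active = inhibition above the mean over all tested compounds plus 3 SD, cut at about 3.6% in these data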;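 note: higher inhibition means more luminescence from relief of DAX-1 repression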
Wnt act = Wnt/beta-catenin pathway activation; activation, % at 9.35 µM; AID 743398; actives 1.2% (n = 300,000); Wnt/beta-catenin reporter cell assay, activator, plate reader; in the data active = activation above about 30%, passing the limit was not always enough; inconclusive = no clear call, values can overlap the other calls
esBAF inh = SWI/SNF esBAF complex inhibition. mouse ES cells, Bmi1-luciferase knock-in reporter, 24 h; 100% = twice the neutral-well signal. reporter increase, % at 12.5 µM. actives 2% (n = 350,000). AID 602393; in the data active = activation above about 40%; inconclusive = no clear call, values can overlap the other calls;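 note: a rise in the Bmi1 reporter signal indicates esBAF inhibition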
Hits are given with their value; . = inactive; ? = inconclusive; / = no result given.

SMILES | ssDAF12 agonist | hgDAF-12 ag | hcDAF12 agonist | DAX1 StAR inh | Wnt act | esBAF inh
C[C@@H]1CCCCO[C@@H](CN(C)CC2CCCCC2)[C@H](C)CN([C@@H](C)CO)C(=O)c2cc(NC(=O)Cc3ccccc3)ccc2O1 | / | / | / | / | / | .
CC(C)NC(=O)N(C)C[C@@H]1Oc2c(NC(=O)C3CCCCC3)cccc2C(=O)N([C@H](C)CO)C[C@H]1C | / | / | / | / | / | .
CC(Sc1nnc(COc2ccccc2)n1Cc1ccccc1)C(=O)O (configuration not stated) | 0.9 | . | . | . | . | .
Cc1ccc(-c2nnn3c2nc(NCCc2ccc(S(N)(=O)=O)cc2)c2ccccc23)cc1 | . | . | 5.7 | . | . | /
O=C(NCC1CC1)[C@H]1[C@H](CO)[C@H]2Cn3c(ccc(-c4cccnc4)c3=O)[C@@H]1N2Cc1nccs1 | / | / | / | / | / | .
CC(C)c1cn(CC[C@H]2CC[C@H](NC(=O)C3CCCC3)[C@@H](CO)O2)nn1 | / | / | / | / | / | .
O=C(NC1CCCC1)C1C(c2ccc(C(F)(F)F)cc2)=Nc2ccccc2N1C(=O)c1ccccc1 (configuration not stated) | . | . | 5.7 | 3.6 | . | /
COc1ccccc1NC(=O)c1ccc(-c2ccccc2[N+](=O)[O-])o1 | . | . | . | . | . | /
CC1CCN(c2ccc3c(c2)S(=O)(=O)c2ccccc2C3=O)CC1 | . | . | . | . | 52.2 | 52.7
COc1ccc(Cl)cc1NC(=O)c1cc(-c2ccccc2O)n[nH]1 | . | . | . | . | / | /
Cc1noc(C)c1NC(=O)N[C@@H]1CC[C@H](CC(=O)Nc2ccccc2)O[C@@H]1CO | / | / | / | / | / | .
O=C(NCC[C@@H]1CC[C@@H](NC(=O)c2cnccn2)[C@H](CO)O1)Nc1ccc(Cl)cc1 | / | / | / | / | / | .
O=C(NCCc1ccc(Cl)cc1)c1ccc(OCC2CCCO2)cc1 (configuration not stated) | . | . | . | . | . | .
O=C(NCCc1ccc2c(c1)OCCO2)c1ccccc1F | . | 12 | . | . | . | /
CC(NC(=O)Cc1ccccc1[N+](=O)[O-])c1ccccc1 (configuration not stated) | . | . | 6.3 | . | . | /
O=C(COc1ccc(Cl)cc1)Nc1ccc(Cl)cn1 | . | . | . | . | / | .
S=C(Nc1ccccc1)Nc1nccs1 | . | . | . | . | . | 60
CO[C@H]1CN(C)C(=O)c2cc(NC(=O)C3CCOCC3)ccc2OC[C@@H](C)N(C(=O)c2ccccc2)C[C@H]1C | / | / | / | / | / | .
CCOC(=O)c1cccc(-c2c(-c3ccccc3)ncc3cc(OC)c(OC)cc23)c1 | . | . | . | . | . | 66.8
CCC(=O)NC(=S)Nc1ccc(NC(=O)c2ccc(Br)o2)cc1 | . | . | . | . | . | 69
c1cc(-c2cccs2)nc(-c2cccs2)c1 | . | . | . | . | . | /
COc1ccc(S(=O)(=O)N(C)C[C@@H]2Oc3ccc(NC(=O)Nc4cccc5ccccc45)cc3CC(=O)N([C@H](C)CO)C[C@@H]2C)cc1 | / | / | / | / | / | .
O=C(CSc1ncccn1)Nc1cccc2ccccc12 | . | . | 6.2 | . | . | .
C[C@H]1CN([C@@H](C)CO)C(=O)c2cc(-c3cncnc3)cnc2O[C@H]1CN(C)C(=O)Cc1ccccn1 | / | / | / | / | / | .
COc1ccc(S(=O)(=O)N(C)C[C@H]2Oc3ccc(NC(=O)CCCN(C)C)cc3C(=O)N([C@@H](C)CO)C[C@@H]2C)cc1 | / | / | / | / | / | .
SMILES | ssDAF12 agonist | hgDAF-12 ag | hcDAF12 agonist | DAX1 StAR inh | Wnt act | esBAF inh
COc1cc(-c2nc(-c3ccccn3)no2)cc(OC)c1OC | . | . | . | . | / | 50
COC(=O)c1ccc(NC(=O)C2C3C=CC(O3)C2C(=O)O)cc1 (configuration not stated) | . | . | . | . | / | 57
O=C(Nc1ccc(Cl)cc1C(F)(F)F)c1ccccc1Cl | . | . | . | . | . | /
C[C@@H]1CN([C@H](C)CO)C(=O)Cc2cc(NC(=O)Nc3cccc4ccccc34)ccc2O[C@H]1CN(C)Cc1ccc2c(c1)OCO2 | / | / | / | / | / | .
CCOc1ccc(N2C(=O)CCC2=O)cc1 | . | . | . | . | . | .
Cc1cc(NC(=O)NC(=O)c2ccc(F)cc2F)n[nH]1 | . | 10.8 | . | . | / | /
COc1ccc(NC(=O)c2cc(C3CC3)on2)c(OC)c1 | 1.1 | . | . | . | . | 53
Cc1ccc(/C=N/Nc2nc(Cl)c(Cl)cc2Cl)s1 | 0.9 | . | . | . | 71.7 | 60.5
O=C(Nc1nc2ccc(F)cc2s1)c1ccc(N2CCCC2=O)cc1 | . | . | . | 4.2 | . | .
